From PubChem BioAssay come the findings set out here.

A short description of assay [1]: growth inhibition of DIPG glioma cells, dose response, cell-based, SU-DIPG-XVII, MIPE5.0, CellTiter-Glo, qHTS (AID 1347060).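 As to AC50: cells exposed to compound for 48 hours before viability readout.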 To be noted: SU-DIPG-XVII viability, CellTiter-Glo ATP luminescence.
The nature of assay [2]: growth inhibition of DIPG glioma cells, dose response, cell-based, SU-DIPG-XIII, MIPE5.0, CellTiter-Glo, qHTS (AID 1347064; cut-off not given, nearly all actives have AC50 up to about 23 µM;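 as to AC50: cells exposed to compound for 48 hours before the viability read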). To be noted: SU-DIPG-XIII viability, CellTiter-Glo ATP luminescence.
Assay [3] is described as follows: viability loss in pontine glioma line – cell-based, SU-DIPG-XXV, MIPE5.0, CellTiter-Glo, qHTS, dose response (AID 1347065).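 Also: cells exposed to compound for 48 hours before ATP readout.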 As to conditions: CellTiter-Glo ATP luminescence. Background: In ATP-based viability assays light output follows the ATP content of the culture.
The nature of assay [4]: JHH-DIPG-1 glioma cell viability, MIPE5.0 library, CellTiter-Glo luminescence, qHTS (AID 1347067).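 Also: cells exposed to compound for 48 hours before readout.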 As to conditions: JHH-DIPG-1 glioma viability, CellTiter-Glo ATP luminescence.
A short description of assay [5]: SU-DIPG-XXV glioma cell viability, MIPE5.0 library, qHTS (AID 1347068; cut-off not given, nearly all actives have IC50 up to about 30 µM;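 as to IC50: cells exposed to compound for 48 hours before viability readout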). Background: In qHTS, concentration-response curves come from the screen itself.

Inconclusive results are not listed. Active and inactive are the calls of the source. Unless noted, the limit is not given here; nearly all actives have AC50 up to about 26 µM.

For orientation: AC50 means the concentration at which the activity in the assay is half-maximal. With `CCCCCCCOc1ccc(CCC(N)(CO)CO)cc1C(F)(F)F`, the half-maximal activity concentration (AC50) was 8.33 µM (active) in assay [1], 8.33 µM (active) in assay [2], 9.34 µM (active) in assay [3] and 8.33 µM (active) in assay [4].

Turning to `Nc1nc2cc(-c3ccc4ncc(C(=O)N5CCOCC5)n4c3)ccc2o1`, the AC50 in assay [1] is 18.6 µM (active); in assay [2], 14.8 µM (active); in assay [3] it was 9.34 µM (active); in assay [4], 10.5 µM (active).

Take `O=C(/C=C\n1cnc(-c2cc(C(F)(F)F)cc(C(F)(F)F)c2)n1)NNc1ccccn1`: the AC50 in assay [1] is 2.95 µM (active); in assay [2], 0.295 µM (active); in assay [3], 5.25 µM (active); in assay [4], 13.2 µM (active).

On to `COc1cccc2c1c(O)c(C(=O)N(C)c1ccc(C(F)(F)F)cc1)c(=O)n2C`, for which the compound was classed as inactive in assay [1], in assay [2], in assay [3] and in assay [4].

For `Cc1cc(-c2cc(OC(=O)c3ccccc3)ccc2Cl)cc2nnc(Nc3ccc(OCCN4CCCC4)cc3)nc12`, the AC50 in assay [1] was 5.12 µM (active); in assay [2], 7.23 µM (active); in assay [3], 5.12 µM (active); in assay [4], 5.12 µM (active).

By IC50 is commonly meant the concentration that gives 50% inhibition. On to `Nc1ncnc(Nc2ccc(OCc3ccccc3)c(Cl)c2)c1/C=N/OCCN1CCOCC1`, for which the AC50 in assay [1] is 23.5 µM (active); in assay [2], 16.6 µM (active); in assay [3] it was 16.6 µM (active); in assay [4] it was 18.6 µM (active). Besides, in assay [5], the IC50 is 14.8 µM (active).

For `Nc1cc(C(F)(F)F)c(-c2nc(N3CCOCC3)nc(N3CCOCC3)n2)cn1`, the AC50 was 2.35 µM (active) in assay [1], 3.72 µM (active) in assay [2], 0.742 µM (active) in assay [3] and 2.35 µM (active) in assay [4]. In assay [5], the IC50 was 1.86 µM (active).

On to `COc1nc(OCc2cccc(-c3ccccc3)c2C)ccc1CNCCNC(C)=O`, for which the AC50 in assay [1] is 7.42 µM (active); in assay [2], 8.33 µM (active); in assay [3], 9.34 µM (active); in assay [4] it was 9.34 µM (active). Further, in assay [5], the half-maximal inhibitory concentration (IC50) is 14.8 µM (active).

As for `NS(=O)(=O)NCCNc1nonc1C(=Nc1ccc(F)c(Br)c1)NO`, the outcome in assay [1], in assay [2], in assay [3], in assay [4] and in assay [5] was inactive.

As to `Cc1c[nH]c2nc(Nc3ccc(N4CCN(C)CC4)c(F)c3)nc(-c3cccc(CC#N)c3)c12`, the concentration at half-maximal activity (AC50) was 2.35 µM (active) in assay [1], 4.17 µM (active) in assay [2], 4.17 µM (active) in assay [3] and 3.72 µM (active) in assay [4]. Besides, the IC50 in assay [5] was 3.32 µM (active).

Consider `Nc1ncccc1-c1nc2ccc(-c3ccccc3)nc2n1-c1ccc(C2(N)CCC2)cc1`, for which the AC50 in assay [1] was 11.8 µM (active); in assay [2], 4.17 µM (active); in assay [3], 2.95 µM (active); in assay [4], 5.9 µM (active). Moreover, the IC50 in assay [5] was 20.9 µM (active).

As for `NC(=O)c1ccc2nc(-c3ccc(C4(N)CCC4)cc3)c(-c3ccccc3)n2n1`, the concentration at half-maximal activity (AC50) in assay [1] was 13.2 µM (active); in assay [2] it was 6.61 µM (active); in assay [3] it was 7.42 µM (active); in assay [4], 7.42 µM (active). In addition, in assay [5], the compound was classed as inactive.

Consider `COc1cc2c(NC3CCN(CC4CCCCC4)CC3)nc(N3CCCN(C(C)C)CC3)nc2cc1OCCCN1CCCCC1`, for which the AC50 in assay [1] was 14.8 µM (active); in assay [2], 18.6 µM (active); in assay [3], 13.2 µM (active); in assay [4], 20.9 µM (active). In addition, the IC50 in assay [5] is 5.25 µM (active).

On to `CN(C)CCNC(=O)COc1c2cccc1Cc1cccc(c1OCC(=O)NCCN(C)C)Cc1cccc(c1OCC(=O)NCCN(C)C)Cc1cccc(c1OCC(=O)NCCN(C)C)C2`, for which the call in assay [1], in assay [2], in assay [3], in assay [4] and in assay [5] was inactive.

As for `C[C@@H]1CCN(C(=O)N2CCCC2)C[C@@H]1N(C)c1ncnc2[nH]ccc12`, the call in assay [1], in assay [2], in assay [3], in assay [4] and in assay [5] was inactive.

Take `CCn1c(=O)c(-c2ccc(-c3cncs3)cc2Cl)cc2cnc(Nc3ccc(N4CCN(C)CC4)cc3)nc21`: the half-maximal activity concentration (AC50) in assay [1] is 3.32 µM (active); in assay [2], 8.33 µM (active); in assay [3], 2.95 µM (active); in assay [4], 5.25 µM (active). The IC50 in assay [5] is 10.5 µM (active).

Consider `O=C([C@@H](Cc1cccc(C(F)(F)F)c1)NS(=O)(=O)c1cc(F)c2c(c1)CCNC2)N1CCCC1`, for which the compound was called inactive in assay [1], in assay [2], in assay [3], in assay [4] and in assay [5].

Consider `COc1ccc(S(=O)(=O)N2CCc3cccc(-c4ccncc4)c32)cc1`, for which the AC50 in assay [1] was 0.468 µM (active); in assay [2], 0.295 µM (active); in assay [3] it was 0.332 µM (active); in assay [4] it was 0.332 µM (active). Moreover, the IC50 in assay [5] was 0.833 µM (active).

As for `C=CC(=O)N1CC[C@@H](Oc2nc(Nc3ccc(N4CCC(N5CCN(C)CC5)CC4)cc3)c(C(N)=O)nc2CC)C1`, the AC50 is 1.15 µM (active) in assay [1], 0.811 µM (active) in assay [2], 0.91 µM (active) in assay [3] and 2.29 µM (active) in assay [4]. In assay [5], the IC50 was 4.56 µM (active).

Turning to `NC(=O)/C(=C/n1cnc(-c2cc(C(F)(F)F)cc(C(F)(F)F)c2)n1)c1cncnc1`, the AC50 was 0.417 µM (active) in assay [1], 2.09 µM (active) in assay [2], 2.35 µM (active) in assay [3] and 11.8 µM (active) in assay [4]. Also, the IC50 in assay [5] is 3.32 µM (active).

Take `C=CCNC1=C2CC(C)CC(OC)C(O)C(C)/C=C(\C)C(OC(N)=O)C(OC)/C=C/C=C(\C)C(=O)NC(=CC1=O)C2=O` (stereo not given): the AC50 was 0.59 µM (active) in assay [1], 1.66 µM (active) in assay [2], 4.68 µM (active) in assay [3] and 0.525 µM (active) in assay [4]. Further, the IC50 in assay [5] is 3.72 µM (active).

Consider `O=C1Cc2cc(C(=O)NC3C[C@H]4CC[C@@H](C3)N4S(=O)(=O)CC3CCN(CCCC(F)(F)F)CC3)c(Cl)cc2N1` (stereo not given in full), for which the outcome in assay [1], in assay [2], in assay [3], in assay [4] and in assay [5] was inactive.

In the case of `CNC(=O)Cn1cc(-c2ccc3c(c2)C(F)CC32NC(=O)N(CC(=O)N(Cc3ccc(F)cc3)[C@@H](C)C(F)(F)F)C2=O)cn1` (stereo not given in full), the result in assay [1], in assay [2], in assay [3], in assay [4] and in assay [5] was inactive.

In the case of `COc1cc(-c2cn(C)c(=O)c3cnccc23)cc(OC)c1CN(C)C`, the outcome in assay [1], in assay [2], in assay [3], in assay [4] and in assay [5] was inactive.

In the case of `CO[C@@H]1COCC[C@@H]1N[C@@H]1CC[C@@](C(=O)N2CCc3ncc(C(F)(F)F)cc3C2)(C(C)C)C1`, the call in assay [1], in assay [2], in assay [3], in assay [4] and in assay [5] was inactive.

As to `Cc1c(CN2CCC(Nc3ncnc4sc(CC(F)(F)F)cc34)CC2)ccc2c1cc(C#N)n2Cc1cn[nH]c1`, the AC50 in assay [1] is 20.9 µM (active); in assay [2], 23.5 µM (active); in assay [3], 29.5 µM (active); in assay [4], 18.6 µM (active). The result in assay [5] was inactive.

Turning to `O=C(O)CCCCN(CCc1ccccc1OCc1ccc(CCc2ccccc2)cc1)Cc1ccc(C(=O)O)cc1`, the call in assay [1], in assay [2], in assay [3], in assay [4] and in assay [5] was inactive.

For `COc1ccc(S(=O)(=O)Nc2cc(-c3csc(C#N)c3)ccc2C)cc1`, the AC50 is 0.0742 µM (active) in assay [1], 0.166 µM (active) in assay [2], 0.148 µM (active) in assay [3] and 0.0934 µM (active) in assay [4]. Also, the IC50 in assay [5] was 0.263 µM (active).
